Source: PubChem BioAssay AID1159580 (chemical genetic matrix, 2015)
Hit rate of the full screen: of about 5,500 compounds, about 2,000 (36%) were called active. About 18% were inconclusive and are not listed. Rule as the data show it: active = normalized growth mostly below about 0.91 (no sharp cut-off); inconclusive = no clear call, values can overlap the other calls; inactive = mostly above about 0.92. This is one part of the list.

Test: chemical genetic growth profiling, strain panel (AID 1159580);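 also: tested at 20 µM; growth read once vehicle control cultures reached saturation at 30 °C; 1 = growth at the plate median or of vehicle wells; lower values mean less growth of the strain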
Conditions: growth OD

Measured: normalized growth

NC1C[C@H]1c1ccccc1 (some centres not stated)
inactive: S. cerevisiae deletion strains, locus YJR075W, strain HOC1, active compounds read low 0.998 | S. cerevisiae deletion strains, locus YKL009W, strain mrt4, active compounds read low 0.989 | S. cerevisiae deletion strains, locus YKL068W, active compounds read low 0.992 | S. cerevisiae deletion strains, locus YKL085W, strain MDH1 (second series), active compounds read low 0.987 | S. cerevisiae deletion strains, locus YKL085W, strain MDH1, active compounds read low 0.987 | S. cerevisiae deletion strains, locus YKL160W, strain elf1, active compounds read low 0.964 | S. cerevisiae deletion strains, locus YKL190W, strain CNB1, active compounds read low 1.01 | S. cerevisiae deletion strains, locus YKR001C, strain vps1, active compounds read low 0.98 | S. cerevisiae deletion strains, locus YKR026C, strain gcn3, active compounds read low 0.984 | S. cerevisiae deletion strains, locus YKR091W, strain srl3, active compounds read low 0.979 | S. cerevisiae deletion strains, locus YLL001W, strain dnm1, active compounds read low 0.977 | S. cerevisiae deletion strains, locus YLL026W, active compounds read low 0.996 | S. cerevisiae deletion strains, locus YLL041C, strain sdh2, active compounds read low 1 | S. cerevisiae deletion strains, locus YLR027C, strain aat2, active compounds read low 0.987 | S. cerevisiae deletion strains, locus YLR039C, strain RIC1, active compounds read low 1.01 | S. cerevisiae deletion strains, locus YLR058C, strain SHM2, active compounds read low 1.01 | S. cerevisiae deletion strains, locus YLR102C, strain apc9, active compounds read low 0.985 | S. cerevisiae deletion strains, locus YLR113W, strain HOG1, active compounds read low 0.981 | S. cerevisiae deletion strains, locus YLR221C, strain rsa3, active compounds read low 1.01 | S. cerevisiae deletion strains, locus YLR258W, strain gsy2, active compounds read low 0.981 | S. cerevisiae deletion strains, locus YLR262C, strain YPT6 (second series), active compounds read low 0.974 | S. cerevisiae deletion strains, locus YLR262C, strain YPT6, active compounds read low 1.03 | S. cerevisiae deletion strains, locus YLR268W, strain sec22, active compounds read low 0.963 | S. cerevisiae deletion strains, locus YLR320W, strain mms22, active compounds read low 1.02 | S. cerevisiae deletion strains, locus YLR330W, strain CHS5, active compounds read low 1.01 | S. cerevisiae deletion strains, locus YLR342W, strain FKS1 (second series), active compounds read low 0.987 | S. cerevisiae deletion strains, locus YLR342W, strain FKS1, active compounds read low 0.973 | S. cerevisiae deletion strains, locus YLR357W, strain rsc2, active compounds read low 0.939 | S. cerevisiae deletion strains, locus YLR370C, strain arc18, active compounds read low 0.989 | S. cerevisiae deletion strains, locus YLR371W, strain rom2, active compounds read low 0.972 | S. cerevisiae deletion strains, locus YLR384C, strain iki3, active compounds read low 0.989 | S. cerevisiae deletion strains, locus YLR418C, strain cdc73, active compounds read low 0.962 | S. cerevisiae deletion strains, locus YML016C, strain PPZ1, active compounds read low 1.01 | S. cerevisiae deletion strains, locus YML032C, strain rad52, active compounds read low 0.985 | S. cerevisiae deletion strains, locus YML120C, strain ndi1, active compounds read low 1.01 | S. cerevisiae deletion strains, locus YML124C, strain tub3, active compounds read low 0.987 | S. cerevisiae deletion strains, locus YMR058W, strain fet3, active compounds read low 1 | S. cerevisiae deletion strains, locus YMR078C, strain ctf18, active compounds read low 0.981 | S. cerevisiae deletion strains, locus YMR125W, strain sto1, active compounds read low 0.939 | S. cerevisiae deletion strains, locus YMR129W, active compounds read low 0.998 | S. cerevisiae deletion strains, locus YMR205C, strain PFK2, active compounds read low 1.02 | S. cerevisiae deletion strains, locus YMR223W, strain ubp8, active compounds read low 0.98 | S. cerevisiae deletion strains, locus YMR231W, strain pep5, active compounds read low 0.975 | S. cerevisiae deletion strains, locus YMR263W, strain SAP30, active compounds read low 1 | S. cerevisiae deletion strains, locus YMR307W, strain GAS1, active compounds read low 0.945 | S. cerevisiae deletion strains, locus YNL067W, strain RPL9B, active compounds read low 1.01 | S. cerevisiae deletion strains, locus YNL071W, strain lat1, active compounds read low 0.984 | S. cerevisiae deletion strains, locus YNL128W, strain TEP1, active compounds read low 1.02 | S. cerevisiae deletion strains, locus YNL153C, strain GIM3, active compounds read low 0.989 | S. cerevisiae deletion strains, locus YNL183C, strain NPR1, active compounds read low 0.933 | S. cerevisiae deletion strains, locus YNL209W, strain ssb2, active compounds read low 0.977 | S. cerevisiae deletion strains, locus YNL233W, strain BNI4, active compounds read low 0.993 | S. cerevisiae deletion strains, locus YNL248C, strain rpa49, active compounds read low 0.929 | S. cerevisiae deletion strains, locus YNL250W, strain rad50, active compounds read low 0.973 | S. cerevisiae deletion strains, locus YNL271C, strain bni1, active compounds read low 0.987 | S. cerevisiae deletion strains, locus YNL298W, strain CLA4, active compounds read low 0.987 | S. cerevisiae deletion strains, locus YNL307C, strain MCK1, active compounds read low 0.988 | S. cerevisiae deletion strains, locus YNL322C, strain KRE1 (second series), active compounds read low 0.98 | S. cerevisiae deletion strains, locus YNL322C, strain KRE1, active compounds read low 1.01 | S. cerevisiae deletion strains, locus YNR049C, strain mso1, active compounds read low 0.989 | S. cerevisiae deletion strains, locus YNR052C, strain pop2, active compounds read low 0.995 | S. cerevisiae deletion strains, locus YOL006C, strain TOP1, active compounds read low 1.05 | S. cerevisiae deletion strains, locus YOL012C, strain htz1 0.845 | S. cerevisiae deletion strains, locus YOL147C, strain pex11, active compounds read low 0.983 | S. cerevisiae deletion strains, locus YOR001W, strain rrp6, active compounds read low 1.02 | S. cerevisiae deletion strains, locus YOR061W, strain CKA2, active compounds read low 1.01 | S. cerevisiae deletion strains, locus YOR069W, strain VPS5, active compounds read low 1.01 | S. cerevisiae deletion strains, locus YOR070C, strain gyp1, active compounds read low 0.992 | S. cerevisiae deletion strains, locus YOR080W, strain dia2, active compounds read low 0.993 | S. cerevisiae deletion strains, locus YOR083W, strain WHI5, active compounds read low 0.934 | S. cerevisiae deletion strains, locus YOR106W, strain vam3, active compounds read low 0.99 | S. cerevisiae deletion strains, locus YOR136W, strain idh2, active compounds read low 0.982 | S. cerevisiae deletion strains, locus YOR144C, strain elg1, active compounds read low 0.988 | S. cerevisiae deletion strains, locus YOR184W, strain ser1, active compounds read low 0.994 | S. cerevisiae deletion strains, locus YOR231W, strain MKK1, active compounds read low 0.986 | S. cerevisiae deletion strains, locus YOR265W, strain rbl2, active compounds read low 0.99 | S. cerevisiae deletion strains, locus YOR270C, strain vph1, active compounds read low 0.997 | S. cerevisiae deletion strains, locus YOR290C, strain snf2, active compounds read low 0.964 | S. cerevisiae deletion strains, locus YOR316C, strain cot1, active compounds read low 0.988 | S. cerevisiae deletion strains, locus YPL051W, strain arl3, active compounds read low 0.983 | S. cerevisiae deletion strains, locus YPL055C, strain LGE1, active compounds read low 1 | S. cerevisiae deletion strains, locus YPL078C, strain atp4, active compounds read low 0.975 | S. cerevisiae deletion strains, locus YPL106C, strain sse1, active compounds read low 0.961 | S. cerevisiae deletion strains, locus YPL240C, strain hsp82, active compounds read low 1.02 | S. cerevisiae deletion strains, locus YPL241C, strain CIN2, active compounds read low 1 | S. cerevisiae deletion strains, locus YPL256C, strain CLN2, active compounds read low 0.956 | S. cerevisiae deletion strains, locus YPR119W, strain clb2, active compounds read low 0.991 | S. cerevisiae deletion strains, locus YPR141C, strain kar3, active compounds read low 0.981 | S. cerevisiae deletion strains, locus YPR163C, strain tif3, active compounds read low 0.983 | S. cerevisiae deletion strains, locus YPR167C, strain met16, active compounds read low 0.984 | S. cerevisiae deletion strains, strain wtn01, active compounds read low 0.964 | S. cerevisiae strains, strain wild type, active compounds read low 1.01
